PubChem BioAssay AID1851 (National Center for Advancing Translational Sciences (NCATS), 2009)
Among all 16,000 compounds or so, about 5,700 (36%) were called active. Roughly 24% stayed inconclusive and do not appear here. Some of the results follow. Values without a mark were called inactive. The call rests on the fitted dose curve; in most records, active means well fitted curve in the direction sought with a large enough effect; inconclusive means small, poorly fitted or top-dose-only effect, or effect the other way; inactive means no such curve, though single readings can be large or run the other way.

What follows are compounds tested against Cytochrome P450 1A2 (Homo sapiens) (UniProt P05177) (assay: Cytochrome panel assay with activity outcomes). Details: recombinant CYP, pro-luciferin dealkylation, luminescence, p450-cyp1a2; series mostly up to 57.1 µM; activity, negative = inhibition: at the top concentration.
On the % scale 0 is the no-effect control and ±100 the full control effect.

Cytochrome P450 1A2 (Homo sapiens), sequence (P05177 whole entry, looked up): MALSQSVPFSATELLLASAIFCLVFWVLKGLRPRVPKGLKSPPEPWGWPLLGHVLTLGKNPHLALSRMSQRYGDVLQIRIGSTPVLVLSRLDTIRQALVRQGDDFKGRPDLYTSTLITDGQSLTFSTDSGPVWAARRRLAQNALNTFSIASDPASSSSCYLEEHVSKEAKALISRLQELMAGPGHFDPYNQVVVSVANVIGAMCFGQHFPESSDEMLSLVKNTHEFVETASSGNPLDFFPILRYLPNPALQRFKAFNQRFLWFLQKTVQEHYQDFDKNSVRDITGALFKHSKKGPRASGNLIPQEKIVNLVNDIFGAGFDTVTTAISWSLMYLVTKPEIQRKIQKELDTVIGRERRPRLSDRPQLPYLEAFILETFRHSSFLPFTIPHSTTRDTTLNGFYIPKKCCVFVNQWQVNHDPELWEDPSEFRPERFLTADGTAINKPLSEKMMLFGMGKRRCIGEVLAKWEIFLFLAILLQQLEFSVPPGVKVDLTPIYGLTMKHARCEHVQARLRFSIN

| Structure (SMILES) | activity, negative = inhibition | AC50 |
| --- | --- | --- |
| Cn1ccnc1SCC(=O)Nc1sccc1C#N |  | 3.16 µM (active) |
| Clc1ccccc1-c1nc(N2CCNCC2)c2ccccc2n1 |  | 2.51 µM (active) |
| CC1(C)CC(=O)C(CCC(=O)c2ccccc2)C(C)(C)N1 (configuration not stated) | -7.19% |  |
| O=C(O)[C@@H]1CCCNC1 | -0.55% [at 25.6 µM] |  |
| CCCCNc1cc(=O)oc2ccccc12 |  | 0.708 µM (active) |
| NS(=O)(=O)c1ccc(N=Nc2nc3[nH]c(=O)[nH]c(=O)c3[nH]2)cc1 | -13.4% [at 11.4 µM] |  |
| Cc1nn(C)cc1C(C(=O)NC1CCCCC1)N(C(=O)Cc1cccs1)c1ccc(C(C)C)cc1 (configuration not stated) | -7.11% |  |
| Cc1cccc(CNc2cc(-c3ccc(N(C)C)cc3)ncn2)c1 |  | 1 µM (active) |
| CC(C)CO/N=C1/C[C@@H](O)[C@@H](O)[C@@H]2[C@H]3C(=O)N(c4ccc(F)cc4F)C(=O)[C@@H]3CC[C@@H]12 | -0.174% [at 11.4 µM] |  |
| COC(=O)c1sc2ncccc2c1OCc1c(Cl)cccc1Cl |  | 0.158 µM (active) |
| Cc1ccc2nc(Nc3nc(-c4ccccc4)cc(=O)[nH]3)nc(C)c2c1 |  | 4.47 µM (active) |
| COc1ccc(C2C(C(=O)N3CCOCC3)c3ccccc3C(=O)N2c2ccc(OC)cc2)cc1 (configuration not stated) | -15.8% |  |
| CCN(CC(=O)O)CC(=O)O | -5.21% [at 11.4 µM] |  |
| COc1ccc(-c2noc(N(C)CC(=O)Nc3cccc(C(F)(F)F)c3)n2)cc1 |  | 5.01 µM (active) |
| Cc1ccc2c(c1)N(CCC(=O)NCCN1CCOCC1)C(=O)CO2 | -15.2% |  |
| Cn1c(=O)c2cc(S(=O)(=O)NCCC(=O)NCc3ccccc3Cl)ccc2n(C)c1=O | -16.4% |  |
| O=C(OCc1nc2ccccc2s1)c1ccc(Br)s1 |  | 3.16 µM (active) |
| COc1ccc(-n2c(=O)c(C)nc3cnc(N4CCOCC4)nc32)cc1 |  | 12.6 µM (active) |
| CCCCNC(=S)NNC(=O)CCn1nc(C)c(Br)c1C |  | 14.1 µM (active) |
| CCC(NC(=O)Nc1cc(OC)c(OC)c(OC)c1)(C(F)(F)F)C(F)(F)F | -26.6% |  |
| CC(C)NC(=O)CC(=O)N/N=C/c1ccc(Br)cc1 |  | 1.41 µM (active) |
| CCC(=O)N(C)/C=C1\Sc2ccccc2C1=O |  | 3.16 µM (active) |
| Cc1ccc(NC(=O)CN2CCC(NC(=O)Cc3ccccc3)CC2)cc1C | -9.71% |  |
| CCn1c(CCNC(=O)c2ccccc2Cl)n[nH]c1=S | -1.57% |  |
| CCOC(=O)N1CCC(NC(=O)CCC(=O)N2CCOc3ccccc32)CC1 | -14.2% |  |
| CN(Cc1ccco1)c1ccnc(-c2ccoc2)n1 |  | 12.6 µM (active) |
| Cc1cc(C)c2nc3c(c([C@H](O)[C@@H]4CCCCN4)c2c1)CC/C3=C/c1ccc(Cl)cc1 | -20.6% [at 11.4 µM] |  |
